From PubChem BioAssay (EPA / NIEHS)
Where “and” joins values, the source holds several entries; their conditions need not be identical. Identical values can stand only once. Results filed as inconclusive are left out. Calls of active or inactive are those of the source. The calls were made as follows: active = hit-call score of the fitted dose curve at least 0.9, where 1 is the maximum; inconclusive = response in the unintended direction; inactive = score below 0.9.

Experiments:
[1] = ATG_XTT_Cytotoxicity: Cytotoxicity Assessment in the Attagene TRANS-FACTORIAL HepG2 Assay (AID 2283584);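 as to AC50: XTT signal for cell number as viability in transfected HepG2 cells; cells exposed to compound for 24 h before reading; active means loss of viability signal versus DMSO baseline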
Method in brief: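 Transfect HepG2 with GAL4-UAS reporter units, dose compound, incubate 24 h, then measure viable cell number by XTT. Fit concentration response against DMSO baseline.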

[2] = TOX21_p53_BLA_p2_viability: Viability Assessment in the Tox21 HCT-116 p53 Agonism Beta-lactamase Assay, Phase 2 (AID 2283591);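 also: compound exposure lasted 16 h at 37 °C; actives lower the ATP signal meaning cytotoxicity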
Method in brief: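 Cytotoxicity readout: CellTiter-Glo ATP luminescence, 30 min at room temperature, after the beta-lactamase read. Cells were HCT116 exposed 16 h at 37C to compounds pin-transferred at 217-fold dilution from DMSO stocks.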

[3] = molecular target: Cellular tumor antigen p53 (Homo sapiens) (UniProt P04637); experiment: TOX21_p53_BLA_p2_ratio: Tox21 HCT-116 p53 Agonism Beta-lactamase Assay, Ratio, Phase 2 (AID 2283592)
Sequence of Cellular tumor antigen p53 (Homo sapiens) (P04637 whole entry, looked up): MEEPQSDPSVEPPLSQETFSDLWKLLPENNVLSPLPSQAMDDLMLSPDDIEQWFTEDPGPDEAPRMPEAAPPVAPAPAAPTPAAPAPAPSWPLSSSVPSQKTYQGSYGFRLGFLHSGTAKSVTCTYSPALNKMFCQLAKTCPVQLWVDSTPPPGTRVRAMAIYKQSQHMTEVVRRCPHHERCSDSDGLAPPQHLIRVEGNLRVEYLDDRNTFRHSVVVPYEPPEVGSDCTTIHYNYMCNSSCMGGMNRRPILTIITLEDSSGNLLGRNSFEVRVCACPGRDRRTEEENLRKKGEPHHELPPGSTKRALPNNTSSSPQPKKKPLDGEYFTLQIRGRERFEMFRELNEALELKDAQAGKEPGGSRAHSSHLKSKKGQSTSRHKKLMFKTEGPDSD
Method in brief: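 Cleaved-to-uncleaved substrate ratio (460 vs 530 nm) measured in HCT116 cells with an inducible beta-lactamase reporter linked to p53 activity. Compounds incubated 16 h at 37C before 2 h room-temperature CCF4-AM loading.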

[4] = TOX21_p53_BLA_p3_viability: Viability Assessment in the Tox21 HCT-116 p53 Agonism Beta-lactamase Assay, Phase 3 (AID 2283593);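 also: cells exposed to compound for 16 h before reading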
Method in brief: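 Cellular ATP was quantified by CellTiter-Glo luminescence, read after 30 min at room temperature. Beforehand, HCT116 cells (4000/well) received compound 5 h post-seeding, 217-fold diluted from DMSO, then incubated 16 h at 37C.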

[5] = molecular target: Cellular tumor antigen p53 (Homo sapiens) (UniProt P04637); experiment: TOX21_p53_BLA_p3_ratio: Tox21 HCT-116 p53 Agonism Beta-lactamase Assay, Ratio, Phase 3 (AID 2283596)
Method in brief: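 Cells were seeded at 4000/well, rested 5 h at 37C, then dosed with DMSO compound solutions (217-fold dilution) for 16 h. CCF4-AM substrate was loaded for 2 h at room temperature, and the 460/530 nm emission ratio was fitted for gain of signal versus DMSO.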

[6] = TOX21_p53_BLA_p4_viability: Viability Assessment in the Tox21 HCT-116 p53 Agonism Beta-lactamase Assay, Phase 4 (AID 2283597);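 also: hits lower the luminescence signal meaning cytotoxicity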
Method in brief: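 Viability is taken as cellular ATP: after 16 h compound exposure of HCT116 cells and a 2 h room-temperature CCF4-AM substrate step, CellTiter-Glo reagent is added and luminescence is measured 30 min later.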

[7] = molecular target: Cellular tumor antigen p53 (Homo sapiens) (UniProt P04637); experiment: TOX21_p53_BLA_p5_ratio: Tox21 HCT-116 p53 Agonism Beta-lactamase Assay, Ratio, Phase 5 (AID 2283599)
Method in brief: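 Beta-lactamase reporter ratio (blue 460 nm over green 530 nm, 405 nm excitation) after 2 h CCF4-AM loading, in HCT-116 cells exposed 16 h at 37 C to compounds pinned at 217-fold dilution. Increases relative to DMSO baseline scored.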

[8] = TOX21_p53_BLA_p5_viability: Viability Assessment in the Tox21 HCT-116 p53 Agonism Beta-lactamase Assay, Phase 5 (AID 2283600)
Method in brief: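 Viability is taken from cellular ATP content, measured by luciferase luminescence in the same wells after the beta-lactamase ratio read. Cells are seeded at 4000 per well and exposed to DMSO-dissolved compounds, diluted 217-fold, for 16 h.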

Measured: AC50

[Cl][Bi]([Cl])([c]1ccccc1)([c]1ccccc1)[c]1ccccc1
active: [1] 7.84 µM | [2] 13.9 µM | [3] 18.4 µM | [4] 71.4 µM | [5] 76.2 µM | [6] 11.2 µM | [7] 67.7 µM | [8] 58.1 µM

CCC(C)C=O (configuration not stated)
inactive: all assays above

COCC(C)N (configuration not stated)
inactive: all assays above

Cn1c([N+](=O)[O-])cnc1COC(N)=O
inactive: all assays above

CN1C(=O)N(C)C(O)C1O (configuration not stated)
inactive: all assays above

Cc1cc(C)c(C)c(C)c1
not listed: [8]
inactive: all other assays above

C[Si](C)(CCCN)O[Si](C)(C)CCCN
not listed: [8]
inactive: all other assays above

O=C(Nc1cccc(C(F)(F)F)c1)c1cc(Br)cc(Br)c1O
inactive: [1] | [8]
active: [2] 747 nM and 1.12 µM | [3] 181 nM and 1.14 µM | [4] 429 nM and 1.04 µM | [5] 306 nM and 746 nM | [6] 1.82 µM and 1.7 µM | [7] 1.07 µM and 7.71 µM

CCCCCCCCCCCSCC(=O)O
inactive: [1] | [4] | [5]
active: [2] 62 µM | [3] 83.3 µM | [6] 84 µM | [7] 83.5 µM | [8] 74 µM

Nc1ccc(-c2ccc(F)cc2)cc1
not listed: [8]
inactive: all other assays above

Cc1cccc(C(=O)O)c1
not listed: [8]
inactive: all other assays above

CC(=O)Nc1nnc(S(N)(=O)=O)s1
inactive: all assays above

COc1ccc(C(Cl)=C(c2ccc(OC)cc2)c2ccc(OC)cc2)cc1
inactive: all assays above

C=C1C2CCC(C2)C1(C)C (configuration not stated)
inactive: all assays above

C=CC(=O)NC(C)(C)CS(=O)(=O)O
inactive: all assays above

O=C(O)CC(C(=O)O)C(CC(=O)O)C(=O)O (configuration not stated)
inactive: all assays above

CCC(CO)CO
not listed: [8]
inactive: all other assays above

Nc1cccc(C(F)(F)F)c1
not listed: [7] | [8]
inactive: all other assays above

CC(=O)[C@@]1(O)CC[C@H]2[C@@H]3C[C@H](C)C4=CC(=O)C=C[C@]4(C)[C@@]3(F)[C@@H](O)C[C@@]21C
not listed: [8]
inactive: all other assays above

O=[N+]([O-])C1(Br)COCOC1
not listed: [8]
inactive: all other assays above

CCCCC(CC)CCC(CC(C)C)OS(=O)(=O)O (configuration not stated)
inactive: all assays above

Cc1cc(O)c(Cl)c(C)c1Cl
active: [2] 57 µM | [3] 73.9 µM | [4] 57.8 µM | [5] 85 µM | [6] 61.7 µM | [7] 77.1 µM | [8] 70.1 µM
inactive: [1]
